Test systems include NCI-H23 lung; NCI-H226 lung; NCI-H322M lung; HOP-62 NSCLC; NCI-H460 lung; HOP-92 NSCLC; NCI-H522 lung; A549/ATCC NSCLC; 786-0 renal; COLO 205 colon; DU-145 prostate; K-562 leukemia; MALME-3M melanoma; MDA-MB-231 breast; RXF 393 renal; SF-268 CNS; SF-295 CNS; SF-539 CNS; UACC-257 melanoma; M14 melanoma.
Assay in all cases: NCI-60 one-dose screen, 48 h (100 = growth as untreated, 0 = no growth, -100 = all killed)
What all share (details): 10 µM

The panel holds about 83,000 compounds, 20% with a hit somewhere; the sample as a whole holds those more often.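 For each line, cells grew in 96-well plates with the test compound present at a single concentration for 48 hours.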 Values without a mark were called inactive. The source made the active and inactive calls. The calls were made as follows: active = growth percent below 10; inactive = the rest.

Turning to `COc1ccc(N(C)c2cc(C#N)nc3ccccc23)cc1/C=C/C(=O)NO`, the growth in the assay on NCI-H23 lung is -83.4% (active); with NCI-H226 lung it was -39% (active); in the assay on NCI-H322M lung, 0.0682% (active); with HOP-62 NSCLC, -48% (active); in the assay with NCI-H460 lung, 0.587% (active); in the assay on HOP-92 NSCLC it was -12.2% (active). Besides, the growth with NCI-H522 lung was -75.4% (active); in the assay with A549/ATCC NSCLC it was 7.16% (active); in the assay on 786-0 renal, -9.47% (active); with COLO 205 colon it was -34.2% (active); in the assay with DU-145 prostate it was 16.7%; with K-562 leukemia, 4.1% (active). The growth was -56.5% (active) in the assay on MALME-3M melanoma; -73.5% (active) in the assay with MDA-MB-231 breast; -82.2% (active) in the assay with RXF 393 renal; -30% (active) with SF-268 CNS; -73.8% (active) with SF-295 CNS; -89.6% (active) with SF-539 CNS. Besides, the growth is -26.2% (active) in the assay on UACC-257 melanoma and 2.45% (active) with M14 melanoma.

Turning to `O=C(Nc1ccc(I)cc1)Nc1nc2ccc([N+](=O)[O-])cc2s1`, the growth with NCI-H23 lung was -95.9% (active); with NCI-H226 lung, -74.2% (active); with NCI-H322M lung it was -86.6% (active); in the assay with HOP-62 NSCLC it was -90.4% (active); in the assay on NCI-H460 lung, -72.1% (active); in the assay on HOP-92 NSCLC it was -87.9% (active). The growth in the assay with NCI-H522 lung is -89.4% (active); in the assay with A549/ATCC NSCLC, -91.6% (active); with 786-0 renal, -100% (active); in the assay on COLO 205 colon, -92.2% (active); in the assay on DU-145 prostate it was -100% (active); in the assay with K-562 leukemia, -82.8% (active). The growth in the assay with MALME-3M melanoma is -99.7% (active); with MDA-MB-231 breast, -100% (active); with RXF 393 renal, -95.1% (active); with SF-268 CNS it was -83.7% (active); in the assay on SF-295 CNS it was -95.4% (active); in the assay on SF-539 CNS, -99.7% (active). For the same molecule, the growth with UACC-257 melanoma was -91% (active); in the assay on M14 melanoma, -100% (active).

Regarding `Cn1cc(-c2cc(N)n3nc(-c4c[nH]c5ccc(Br)cc45)cc3n2)c2cc(Br)cnc21`, the growth in the assay on NCI-H23 lung is -81.5% (active); in the assay on NCI-H226 lung it was -55.3% (active); in the assay with NCI-H322M lung it was 11.7%; with HOP-62 NSCLC, -69.2% (active); in the assay on NCI-H460 lung it was 2.27% (active); in the assay on HOP-92 NSCLC, -63.2% (active). Moreover, the growth was -72% (active) with NCI-H522 lung; -45.8% (active) in the assay with A549/ATCC NSCLC; -75% (active) with 786-0 renal; -90.9% (active) in the assay on COLO 205 colon; -75.6% (active) in the assay on DU-145 prostate; -27.4% (active) in the assay with K-562 leukemia. Moreover, the growth in the assay with MALME-3M melanoma was -92.1% (active); with MDA-MB-231 breast, -82.5% (active); with RXF 393 renal it was -71.2% (active); with SF-268 CNS, -22.5% (active); in the assay with SF-295 CNS it was -86.4% (active); with SF-539 CNS, -97.6% (active). Besides, the figures for the growth in the assay on UACC-257 melanoma and in the assay on M14 melanoma were -65.4% (active) and -90.6% (active), respectively.

For the molecule `C=C1CCC2C3(C)COC(c4c(F)cccc4F)OC3CCC2(C)C1CC(O)C1=CCOC1=O` (stereo not given), the growth in the assay on NCI-H23 lung was 83.5%; in the assay with NCI-H226 lung, 79.3%; with NCI-H322M lung, 108%; in the assay with HOP-62 NSCLC it was 86%; with NCI-H460 lung, 89.2%; with HOP-92 NSCLC it was 55.4%. Further, the growth with NCI-H522 lung was -33.8% (active); in the assay with A549/ATCC NSCLC, 71.9%; in the assay on 786-0 renal, 19.1%; in the assay on COLO 205 colon, 42.4%; in the assay on DU-145 prostate it was 68.1%; in the assay with K-562 leukemia it was 21.4%. Also, the growth in the assay on MALME-3M melanoma was 96.3%; in the assay with MDA-MB-231 breast, 91.1%; in the assay on RXF 393 renal, 66.1%; with SF-268 CNS, 98.5%; in the assay with SF-295 CNS, 79.4%; in the assay with SF-539 CNS, 57%. The growth in the assay on UACC-257 melanoma was 74.1%; in the assay on M14 melanoma it was 53.9%.

Turning to `CS(=O)(=O)Nc1ccc(-c2ccc3c(c2)ncn3-c2ccc(NC(=O)Nc3ccc(Cl)c(C(F)(F)F)c3)cc2)cc1`, the growth in the assay with NCI-H23 lung is -70.3% (active); in the assay with NCI-H226 lung it was -51% (active); with NCI-H322M lung, -42.9% (active); in the assay with HOP-62 NSCLC, -87.1% (active); in the assay with NCI-H460 lung, 0.554% (active); in the assay on HOP-92 NSCLC, -43.5% (active). Further, the growth with NCI-H522 lung was -87.6% (active); with A549/ATCC NSCLC, -75.1% (active); in the assay on 786-0 renal it was -77.9% (active); in the assay on COLO 205 colon, -90.4% (active); with DU-145 prostate, -4.47% (active); with K-562 leukemia, -26% (active). The growth is -80.8% (active) in the assay with MALME-3M melanoma; -84.6% (active) in the assay on MDA-MB-231 breast; -57.5% (active) with RXF 393 renal; 2.56% (active) in the assay on SF-268 CNS; -77.5% (active) in the assay on SF-295 CNS; -88.8% (active) with SF-539 CNS. Moreover, the growth in the assay on UACC-257 melanoma was -57.2% (active); in the assay with M14 melanoma it was -95.3% (active).

Regarding `C/C(=C\CSc1ccccc1C(=O)O)CCCC(C)CCCC(C)CCCC(C)C` (stereo not given), the growth with NCI-H23 lung was 35.5%; in the assay on NCI-H226 lung, 77.5%; with NCI-H322M lung, 65.8%; in the assay on HOP-62 NSCLC, 57.6%; with NCI-H460 lung, 39.6%; in the assay on HOP-92 NSCLC, 71.4%. For the same molecule, the growth in the assay on NCI-H522 lung was 23.3%; in the assay on A549/ATCC NSCLC, 41.3%; in the assay on 786-0 renal, 67.3%; in the assay on COLO 205 colon it was 87.8%; in the assay on DU-145 prostate, 67.1%; in the assay on K-562 leukemia it was 36.2%. In addition, the growth with MALME-3M melanoma was 86.4%; in the assay on MDA-MB-231 breast, 75.9%; with RXF 393 renal it was 87.8%; in the assay with SF-268 CNS, 51.5%; with SF-295 CNS, 40.6%; in the assay on SF-539 CNS, 61.1%. For the same molecule, the growth was 80.7% with UACC-257 melanoma and 60% in the assay with M14 melanoma.

Consider `O=C(N/N=C/c1ccc(-c2cccc([N+](=O)[O-])c2)o1)c1[nH]c2ccc(Br)cc2c1-c1ccccc1`, for which the growth with NCI-H23 lung is 17.6%; in the assay with NCI-H226 lung, 16.2%; in the assay with NCI-H322M lung it was 54%; in the assay with HOP-62 NSCLC, 38.7%; in the assay with NCI-H460 lung, 9.61% (active); with HOP-92 NSCLC, 55.7%. For the same molecule, the growth was -48.4% (active) with NCI-H522 lung; 0.801% (active) in the assay on A549/ATCC NSCLC; 5.31% (active) in the assay on 786-0 renal; -65.4% (active) in the assay with COLO 205 colon; 6.18% (active) in the assay on DU-145 prostate; 4.74% (active) in the assay on K-562 leukemia. Besides, the growth with MALME-3M melanoma is 39%; with MDA-MB-231 breast, 6.8% (active); in the assay with RXF 393 renal, 26.4%; with SF-268 CNS, 36%; in the assay with SF-295 CNS it was -15.3% (active); in the assay with SF-539 CNS it was -49.8% (active). The growth is 41.9% with UACC-257 melanoma and 10.4% in the assay with M14 melanoma.
